Screens from PubChem.
In the library only some 0.95% were active in any assay of this set; here they are far more common.
Tb PYK inh: blocks Trypanosoma brucei pyruvate kinase; Q57TT1; TbPYK enzyme, Kinase-Glo Plus ATP luminescence, 45 min; Potency, µM (titrated, usually from 76.8 µM), usual class: inhibitors; actives 0.12% (n = 410,000); AID 624173; note: nearly all actives have a fitted effect of over 50% in size
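Luminescence from Kinase-Glo Plus, added after a 45-minute room-temperature reaction, served as the end-point read-out. The enzyme and substrate were preincubated with compound before ADP (130 uM final) initiated turnover. Concentration-effect curves came from normalized qHTS data.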
RE007 growth inh: less growth of the S. pombe RE007 Vpr strain | AID 651644 | S. pombe RE007 Vpr strain, BacTiter-Glo ATP luminescence, 24 h | actives 0.21% (n = 360,000) | Potency, µM (highest dose often 92.2 µM), hits mostly inhibitors; active = well fitted falling curve with a large enough effect; inconclusive = small, poorly fitted or top-dose-only effect; inactive = no such curve, though single readings can be large or run the other way; note: nearly all actives have a fitted effect of over 50% in size
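Fission yeast RE007 carrying one integrated HIV-1 vpr copy, seeded at OD 0.01 in PMG+AL medium with 23 nL pinned compound. Grown 24 h at 30 degrees; viability read by BacTiter-Glo luminescence after 5 min.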
FBPA Giardia inh: inhibitors of Giardia lamblia fructose-1,6-bisphosphate aldolase. A8B2U2. purified Giardia FBPA. Potency, µM (titrated, usually from 59.6 µM), hits mostly inhibitors. actives 0.71% (n = 290,000); note: nearly all actives have a fitted effect of over 55% in size
Target sequence (A8B2U2 whole entry, looked up): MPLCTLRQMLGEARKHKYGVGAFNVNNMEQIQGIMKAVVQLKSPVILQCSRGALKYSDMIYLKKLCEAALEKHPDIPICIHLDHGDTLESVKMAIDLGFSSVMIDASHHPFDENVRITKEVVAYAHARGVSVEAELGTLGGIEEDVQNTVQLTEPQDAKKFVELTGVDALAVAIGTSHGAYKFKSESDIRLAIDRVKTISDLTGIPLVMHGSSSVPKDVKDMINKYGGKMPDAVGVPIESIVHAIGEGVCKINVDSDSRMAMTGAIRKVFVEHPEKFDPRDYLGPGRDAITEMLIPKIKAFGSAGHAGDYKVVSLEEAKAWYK
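40 nM FBPA preincubated 10 min at RT with compound (up to 57.5 uM final), then substrate plus GAPDH/TPI/NAD/arsenate coupling and diaphorase/resazurin added. Fluorescence read after 20 min at RT, 525/598 nm.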
LmPK inh: inhibitors of Leishmania mexicana pyruvate kinase; actives 0.37% (n = 290,000); Potency, µM (titrated, usually from 57.5 µM), actives largely listed as inhibitors; purified LmPK, Kinase-Glo ATP luminescence, 1 h; Q27686
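0.1 nM LmPK, 0.5 mM PEP, 0.1 mM ADP; 50 mM imidazole pH 7.2, 7 mM MgCl2, 50 mM KCl; 1 h RT. Kinase-Glo luminescence readout, normalized to no-enzyme (full inhibition) and uninhibited wells.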
Hits are given with their value; ! = a repeat was not active; [ ] = remark or other dose. Unless noted, calls come from the whole dose curve; as a rule, active = well fitted curve in the direction sought with a large enough effect; inconclusive = small, poorly fitted or top-dose-only effect, or another doubt; inactive = no such curve, though single readings can be large; an effect the other way counts as inactive or inconclusive.

COC(=O)C/C=C\[C@@H](C)[C@@H](/C=N\O[C@@H](C)c1cc(-c2c(C)cc(C)cc2C)no1)OC was read as FBPA Giardia inh inactive[12.9 µM].
`O=S(=O)(Nc1cccnc1)c1cccc(C(F)(F)F)c1` gave Tb PYK inh inactive, RE007 growth inh inactive, FBPA Giardia inh inactive and LmPK inh inactive.
For O=C(Sc1ccc(Cl)cc1)c1ccccn1 the results were Tb PYK inh inactive and RE007 growth inh 22µM.
For Cc1ccc(/C=C/c2nc3ccccc3[nH]2)o1 the results were Tb PYK inh inconclusive, RE007 growth inh inactive, FBPA Giardia inh inconclusive and LmPK inh 16µM.
For C[C@](N)(Cc1ccc(O)c(O)c1)C(=O)O the results were Tb PYK inh inactive, RE007 growth inh inactive[18.4 µM], FBPA Giardia inh 18µM! and LmPK inh inactive.
Cn1c(=O)c(/C=C/c2ccccc2)nc2ccccc21 was read as Tb PYK inh inactive, FBPA Giardia inh inactive and LmPK inh inactive.
For CCCCCCC(=O)O[C@@H]1CC[C@H]2[C@@H]3CCc4cc(O)ccc4[C@H]3CC[C@]12C the results were Tb PYK inh inactive.
`CC(C)Cn1c2c(c(O)c(C(=O)Nc3ncccc3O)c1=O)CCCC2` gave Tb PYK inh inactive, RE007 growth inh inactive, FBPA Giardia inh 7.9µM and LmPK inh inactive.
`COc1ccccc1N1CSC2=C(C#N)C(c3ccc(SC)cc3)CC(=O)N2C1` (stereo unspecified) gave Tb PYK inh 17.8µM, RE007 growth inh inactive, FBPA Giardia inh 5.61µM and LmPK inh inactive.
For COc1ccc(C(=O)NCc2ccc3c(c2)CCN3C(=O)c2cccc(C)c2)cc1OC the results were Tb PYK inh inactive.
O=C1CC(N2CCSCC2)C(=O)N1c1cccc(Br)c1 (stereo unspecified) was read as Tb PYK inh inactive, RE007 growth inh 32µM, FBPA Giardia inh inactive and LmPK inh inactive.
For CCNc1ncc2nc(-c3cccs3)c(=O)n(C)c2n1 the results were FBPA Giardia inh inactive.
`OCC1OC(C#Cc2ccccc2)C=CC1OCc1ccccc1` (stereo unspecified) gave FBPA Giardia inh inactive[12.9 µM].
Screening COc1ccc(C2CC(c3ccccc3)Oc3cc(C)c(Cl)c(C)c32)cc1 (stereo unspecified) returned FBPA Giardia inh inactive.
Screening CCn1c(-c2cccn(Cc3ccc(Cl)cc3Cl)c2=O)n[nH]c1=S returned Tb PYK inh 5.6µM, RE007 growth inh inactive, FBPA Giardia inh inactive and LmPK inh inactive.
For O=c1c(Br)ccc(Br)cc1Br the results were Tb PYK inh inactive and RE007 growth inh 2.2µM.
`Cc1cccn2c1nc(=S)n2C(=O)c1ccco1` gave Tb PYK inh inactive, RE007 growth inh inactive, FBPA Giardia inh inactive and LmPK inh 10µM.
O=C1C2=CC[C@H]3C(=O)N(Cc4ccccc4)C(=O)[C@@H]3[C@@H]2[C@H](O)[C@@H]2O[C@H]12 was read as FBPA Giardia inh inactive[12.9 µM].
C=CCOc1cc(Cl)ccc1C(=O)NCCN(CC)CC was read as Tb PYK inh inactive.
For O=C(Nc1ccc(Br)cc1F)c1cc(S(=O)(=O)NC2CCCC2)ccc1F the results were Tb PYK inh inactive.
`CCCCn1c(CCn2nc(C)c(Br)c2C)n[nH]c1=S` gave Tb PYK inh inconclusive, RE007 growth inh inactive, FBPA Giardia inh inactive and LmPK inh 17.8µM.
For CCCNC(=O)OC[C@@H]1O[C@H](CCO/N=C(\C)CCN2CCCCc3nc(C)c(C)cc32)C=C[C@@H]1Oc1ccc(OC)cc1 the results were FBPA Giardia inh inactive[12.9 µM].
`CCOC(=O)[C@H](Cc1ccc(O)cc1)NC(=O)c1ccccc1` gave FBPA Giardia inh inactive.
`CCc1ccc(-n2c(Cc3ccccc3)n[nH]c2=S)cc1` gave Tb PYK inh 3.98µM, RE007 growth inh inactive, FBPA Giardia inh inactive and LmPK inh inactive.
CSc1nnc(-c2ccco2)c(-c2ccco2)n1 was read as Tb PYK inh inconclusive, RE007 growth inh inactive, FBPA Giardia inh 3.5µM and LmPK inh inactive.
Cc1cccc(C(=O)n2c(=S)nc3ccccn32)c1 was read as Tb PYK inh inactive, RE007 growth inh inconclusive, FBPA Giardia inh inactive and LmPK inh 13µM.
`O=C(NCc1ccc(Cl)cc1)C1CCCN(c2nc3ccccc3n3cccc23)C1` (stereo unspecified) gave Tb PYK inh inactive.
O=c1c(-c2ccc(Cl)cc2)nc2cnc(N3CCOCC3)nc2n1C1CC1 was read as Tb PYK inh inactive and FBPA Giardia inh inactive.
For C[C@H](O)C(N)C(=O)O (stereo partly specified) the results were FBPA Giardia inh inactive.
`COc1cc(NCc2ccc3nc(N)nc(N)c3c2C)cc(OC)c1OC` gave Tb PYK inh inactive and FBPA Giardia inh 5.6µM.
`O=C(O)CSc1cc(NS(=O)(=O)c2ccc(Cl)cc2)c2ccccc2c1O` gave Tb PYK inh inconclusive, RE007 growth inh inconclusive, FBPA Giardia inh 4µM and LmPK inh inconclusive.
`O=C1CC(N2CCCN(C3CC(=O)N(c4ccc(F)cc4)C3=O)CC2)C(=O)N1c1ccc(F)cc1` (stereo unspecified) gave Tb PYK inh inactive, RE007 growth inh 4.5µM, FBPA Giardia inh inactive and LmPK inh inactive.
Screening S=c1[nH]nc(Cc2cccc3ccccc23)n1-c1ccccc1 returned Tb PYK inh 5.01µM, RE007 growth inh inactive, FBPA Giardia inh inactive and LmPK inh 14.1µM.
CC(=O)c1sc(NC(=O)c2cccnc2Cl)nc1C was read as Tb PYK inh inactive, RE007 growth inh inactive, FBPA Giardia inh inactive and LmPK inh inactive.
Screening Cc1cc(/C(N)=N/OC(=O)c2ccc(Cl)cc2)no1 returned Tb PYK inh inactive, RE007 growth inh inactive, FBPA Giardia inh inactive and LmPK inh 16µM.
`COc1ccc(C2=Nn3c(nnc3-c3ccccc3O)SC2)c(OC)c1` gave FBPA Giardia inh inactive.
`COc1ccccc1C(=O)O/N=C(\N)c1ccccn1` gave Tb PYK inh inactive, RE007 growth inh inactive, FBPA Giardia inh inactive and LmPK inh inconclusive.
For COc1cc(C(=O)Nc2ccc(C(=O)O)cc2)ccc1OC(C)=O the results were Tb PYK inh inactive, RE007 growth inh inactive, FBPA Giardia inh inactive and LmPK inh 25.1µM.
COc1cc(/C=N/N2CCN(Cc3ccc(C)cc3)CC2)cc(OC)c1O was read as Tb PYK inh 14µM, RE007 growth inh inactive, FBPA Giardia inh inactive and LmPK inh inactive.
CCOc1ccc(CN(CCC#N)C(=S)NC(=O)c2ccccc2)cc1 was read as Tb PYK inh inactive, RE007 growth inh inactive, FBPA Giardia inh inactive and LmPK inh inconclusive.
`Cc1ccc(Nc2nccc(N(C)c3ccc4c(C)n(C)nc4c3)n2)cc1S(N)(=O)=O` gave Tb PYK inh inactive.
CSc1nnc(-c2ccccc2)c(-c2ccccc2)n1 was read as Tb PYK inh inactive, RE007 growth inh inactive, FBPA Giardia inh inactive and LmPK inh inactive.
